SMILES strings stand for the structures. The whole screen tested about 360,000 compounds, of which about 1,800 (0.5%) were called active.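 The calls were made as follows: active = interference check ratio from 0.5 to 1.5 plus GFP to RFP signal ratio inhibition reaching or exceeding a fixed threshold (cut at about 30% in these data, passing the limit was not always enough); inactive = the rest.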 For the sample, actives were picked, then their nearest neighbours and some compounds at random.

The test in a line: suppressors of acrylamide-induced Pgst-4::GFP reporter in worms, primary screen, SKN-1 inhibitor project, whole organism, uHTS, GFP/RFP fluorescence ratio, strain VP596 (AID 624304). Conditions: C. elegans VP596 Pgst-4::GFP/RFP ratio, 24 h, at 21.8 µM, stronger effect = higher value.
Regarding `Cc1ccc(NC(=O)CSc2nn3c(=O)c(C)nnc3s2)cc1Cl`, the inhibition (in general, the drop in the measured response relative to a control, in per cent) is 20.9% (inactive).
For the molecule `O=C(Nc1ccc(Oc2ccccc2)cc1)c1ccco1`, the inhibition was 38.8% (active).
Turning to `CC1=NN(C(=O)CCc2ccccc2O)C(O)(C(F)(F)F)C1` (stereo unspecified), the inhibition is 0.219% (inactive).
Consider `Cc1cc(Br)cn2c(Cc3ccccc3C(F)(F)F)c(-c3ccc(Cl)cc3)nc12`, for which the inhibition was 12.9% (inactive).
On to `Cc1cccc(NS(=O)(=O)c2ccc(C(=O)NCC(C)(C)N3CCOCC3)cc2)c1C`, for which the inhibition was -5.62% (inactive).
For the molecule `CCOC(=O)/C=C/c1ccc(C(F)(F)F)cc1S(=O)(=O)NC(C)(C)C`, the inhibition is 3.66% (inactive).
As for `CC1CN/C(=C\C(=O)c2ccc(Br)cc2)C(=O)N1` (stereo unspecified), the inhibition was 15.8% (inactive).
Turning to `CN(C)/C=N/c1cc(=O)n(C)c(=O)n1CC1CC1`, the inhibition is 8.63% (inactive).
In the case of `c1ccc2c(c1)OCCOCCOCCO2`, the inhibition was 2.75% (inactive).
The value for `CC(O)c1nc2c(c(=O)n(C)c(=O)n2C)n1C` (stereo unspecified) was 1.19% (inactive).
Under `N/C(=N\OC(=O)Nc1ccccc1)c1ccno1` stands 11.3% (inactive).
Take `CC1(C)Cc2ccccc2-c2nnc(-c3cccc(O)c3)n21`: the inhibition was 27.7% (inactive).
On to `N/C(Cc1ccc([N+](=O)[O-])cc1)=N\OC(=O)COc1ccc2ccccc2c1`, for which the inhibition is -1.15% (inactive).
Consider `CCOC(=O)C1=NNC2(c3ccc(Cl)cc3)C(=O)N(c3cc(C)cc(C)c3)C(=O)C12` (stereo unspecified), for which the inhibition is 14.5% (inactive).
On to `CN1c2ccc(C=O)c3c(C=O)ccc(c23)N(C)C1(C)C`, for which the inhibition was 39.8% (active).
On to `Clc1ccc(Nc2ccc3ccccc3n2)cc1`, for which the inhibition was 47.2% (active).
Regarding `CC/C(=N/Nc1ccccc1)c1cnnc(SC)n1`, the inhibition was 10.2% (inactive).
Consider `C=C(C)c1cccc(C(C)(C)NC(=O)NCCN(CC)CC)c1`, for which the inhibition is -10.6% (inactive).
`CC1CCN(C(=O)Cn2nnnc2CN2CCOCC2)CC1`: the inhibition is -17.8% (inactive).
Under `Cc1nonc1C1CCCN1Cc1nc(-c2ccc(F)cc2F)oc1C` (stereo unspecified) stands 10% (inactive).
Regarding `O=[N+]([O-])c1ccc2oc(-c3cccc(O)c3)nc2c1`, the inhibition is 17% (inactive).
Regarding `COc1cc(OC)c(C(=O)NNC(=O)c2ccccc2-n2cccc2)cc1OC`, the inhibition was -9.97% (inactive).
For the molecule `Cc1ccc(-n2ncc3c(=O)n(-c4ccc(C)c(C)c4)c(-c4ccco4)nc32)cc1`, the inhibition is 18.1% (inactive).
In the case of `NS(=O)(=O)c1cccc(NC(=O)COC(=O)/C=C/c2ccco2)c1`, the inhibition is 0.905% (inactive).
`COc1ccc(CCC(=O)OCC(=O)Nc2ccc(C)c(S(=O)(=O)N(C)C)c2)cc1`: the inhibition was -9.73% (inactive).
In the case of `CCOC(=O)c1ccc(NC(=O)c2nc[nH]c2C(=O)N[C@@H](CCCCNC(=O)OC(C)(C)C)C(=O)OC(C)(C)C)cc1`, the inhibition was -1.6% (inactive).
Regarding `CCCCSc1nnc(-c2ccc(C)cc2)o1`, the inhibition was 1.11% (inactive).
Under `CC(c1cccnc1)N(CCN(C)C)C(=O)Nc1ccc(Cl)c(Cl)c1` (stereo unspecified) stands 0.83% (inactive).
With `Cc1cccc(C(=O)Nc2ccc(C(=O)/C=C/c3cccs3)cc2)c1`, the inhibition is 46.6% (active).
`CCCC(NCC(=O)Nc1ccccc1C(=O)NC1CC1)c1ccccc1` (stereo unspecified): the inhibition was 11.1% (inactive).
The value for `O=Cc1c(NCCCN2CCCC2=O)c2ccccc2[nH]c1=O` was 19.6% (inactive).
In the case of `C[C@H](OC(=O)n1ccnc1)[C@@H]1O[C@@]2(C)CCC[C@@H]1O2`, the inhibition was 13.4% (inactive).
On to `Cn1c(SCC(=O)OC2CCCCC2)nnc1-c1ccc(S(=O)(=O)N2CCCC2)cc1`, for which the inhibition was -4.66% (inactive).
As for `O=C(CCCNS(=O)(=O)c1cccc2nsnc12)NCCN1CCN(c2ccccc2F)CC1`, the inhibition was -3.19% (inactive).
Take `O=C(NC(c1ccc(-c2ccccc2)cc1)c1cnccn1)C1CCN(CCOc2ccc(Cl)cc2Cl)CC1` (stereo unspecified): the inhibition was 39.3% (active).
Regarding `C=CCSc1nnc2c(n1)-c1cccc3cccc-2c13`, the inhibition is 53.1% (active).
As for `COc1ccc(-c2csc(Nc3ccccn3)n2)cc1`, the inhibition is 40% (active).
In the case of `CCOC(=O)/C=C/CN(C(=O)OC(C)(C)C)S(=O)(=O)N1CC=CC1`, the inhibition is 35.2% (active).
As to `CCCCn1c(=S)[nH]c2cc(S(=O)(=O)N3CCCCC3)ccc21`, the inhibition was 15.1% (inactive).
Regarding `O=C1/C(=C/c2cccs2)CCC1C1CCCC1` (stereo unspecified), the inhibition was 41.6% (active).
For `Clc1ccc(COn2c(-c3ccc(Cl)cc3Cl)nc3ncccc32)cc1`, the inhibition was 28.6% (inactive).
Consider `Cc1ccoc1C(=O)Nc1cccc(Oc2ccccc2)c1`, for which the inhibition was -23.9% (inactive).
In the case of `c1ccc(Nc2nc(-c3ccncc3)cs2)nc1`, the inhibition is 38.3% (active).
For `Cc1nc2nc(C)c(CCC(=O)N3CCN(c4ccccc4)CC3)c(C)n2n1`, the inhibition was 35.7% (active).
Regarding `O=C(C1CCCO1)N1CCN(C(=S)NC2CC2)CC1` (stereo unspecified), the inhibition was -7.31% (inactive).
In the case of `Cc1nc2ccccn2c1C(=O)NN=C1CCN(C)CC1`, the inhibition is 8.18% (inactive).
With `O=C(O)c1cccc(S(=O)(=O)N2CC=C(c3ccccc3)CC2)c1`, the inhibition is -4.6% (inactive).
Regarding `O=C(CCn1c(=S)[nH]c2ccccc2c1=O)NCCCN1CCCC1=O`, the inhibition is 36.5% (active).
With `COc1ccc(C(O)c2nc(-c3ccc(OC)nc3)cs2)cc1` (stereo unspecified), the inhibition was -3.44% (inactive).
Turning to `CC(C)(CNCC(O)c1ccccc1)N1CCOCC1` (stereo unspecified), the inhibition was -7.82% (inactive).
For `CC(=O)Nc1cnc(-c2ccc(O)cc2C)cn1`, the inhibition was -1.38% (inactive).
In the case of `COCCNc1nc(N)c([N+](=O)[O-])c(N2CCCCCC2)n1`, the inhibition is 23.7% (inactive).
Turning to `Cc1cc(C)c2c(-n3cccc3)c(NC(=O)OCc3ccccc3)sc2n1`, the inhibition is 39.1% (active).
For `N#C/C(=C/c1ccc(Cl)cc1)NC(=O)c1ccccc1`, the inhibition was -13.8% (inactive).
On to `Cc1cccc(N2CCN(c3ccc(C(N)=O)cc3[N+](=O)[O-])CC2)c1C`, for which the inhibition is 6.19% (inactive).
In the case of `C[C@H]1CN([C@@H](C)CO)C(=O)CCCn2cc(nn2)CO[C@@H]1CN(C)C(=O)Nc1ccccc1`, the inhibition is 1.2% (inactive).
Turning to `COC(=O)[C@]1(Cc2ccccc2)N[C@H](CN(C)S(=O)(=O)c2ccc(OC(F)(F)F)cc2)[C@@H]2C(=O)N(C)C(=O)[C@@H]21`, the inhibition is 3.7% (inactive).
Consider `COCCNC(=O)c1ccc(-n2c(SCc3cccnc3)nc3ccccc3c2=O)cc1`, for which the inhibition is 7.94% (inactive).
Regarding `Cc1c(C(=O)NCCN2C(=O)S/C(=C\c3cccs3)C2=O)cccc1[N+](=O)[O-]`, the inhibition was 9.81% (inactive).
As for `Clc1ccc(Cc2nnc(-c3cccs3)o2)cc1`, the inhibition was -1.16% (inactive).
Regarding `CCOC(=O)C1=C(CNC2CCCCC2)NC(=O)NC1c1cc(C)ccc1C` (stereo unspecified), the inhibition is -5.96% (inactive).
For `Clc1ccc(C[n+]2cc(-c3ccc(Cl)cc3)n3c2CCC3)cc1`, the inhibition is 0.364% (inactive).
In the case of `CCO[C@@H]1OC(C(=O)NCc2nc3ccccc3[nH]2)=C[C@H](C2CCCCC2)[C@H]1CCCO`, the inhibition is 7.19% (inactive).
The value for `CC1CCN(c2ccc([N+](=O)[O-])c(SCCO)c2)CC1` was 13.8% (inactive); that for `Cn1nnnc1SCC(=O)Nc1cccc(S(=O)(=O)N2CCCCC2)c1` was 6.32% (inactive).
The value for `Cc1c(C2=CCN(S(=O)(=O)c3ccc(Cl)cc3)CC2)c2ccccc2n1C` was 40.5% (active); that for `Fc1ccc(COc2cccc(-c3n[nH]c(=S)o3)c2)cc1` was -1.11% (inactive); that for `CC(Oc1ccc(Cl)cc1Cl)C(=O)/C=C/N(C)C` (stereo unspecified) was -7.74% (inactive).
Under `Cc1nn(-c2ncc(C(F)(F)F)cc2Cl)c(=O)n1-c1ccccc1` stands 35.6% (active); under `O=C(NCc1ccccc1)C1CCN(C(=O)Cc2ccccc2)CC1`, 9.03% (inactive); under `Cc1nn(CC2CC2)c(=O)n1N(C)c1ncc(C(F)(F)F)cc1Cl`, 3.57% (inactive).
With `CCc1ccc2oc(-c3ccc(N)cc3)nc2c1`, the inhibition is 39.8% (active).
With `O=Cc1c(Cl)cccc1Cl`, the inhibition is 2.42% (inactive).
Consider `COc1cccc(CNC(=O)C2CCCN(c3ncnc4c3nc3n4CCCCC3)C2)c1` (stereo unspecified), for which the inhibition was 15.4% (inactive).
The value for `Cc1cc(C(=O)COc2ccccc2[N+](=O)[O-])c(C)n1-c1cccc(S(=O)(=O)N2CCOCC2)c1` was 7.44% (inactive); that for `CC[n+]1c(C)n(-c2ccccc2)c2ccc(NC(C)=O)cc21` was -12.4% (inactive).
The value for `Cc1nc2c(-c3ccc(F)cc3)c(C)nn2c(C)c1CCC(=O)N1CCN(c2ccccn2)CC1` was -5.8% (inactive); that for `COc1ccc(S(=O)(=O)NCc2cccnc2)cc1NC(=O)c1ccc(C)cc1` was 22.1% (inactive).
Regarding `N#CC1=C(N)Oc2c(sc3ccccc23)C1c1ccco1` (stereo unspecified), the inhibition was 35% (active).
For the molecule `CCN1CCN(c2sc(S(C)(=O)=O)nc2S(=O)(=O)c2ccc(Cl)cc2)CC1`, the inhibition is -10.1% (inactive).
The value for `CC1CCCC(C)N1C(=O)CSc1nnnn1C1CCCC1` (stereo unspecified) was -2.05% (inactive); that for `CC(C=Cc1ccccc1)=NNS(=O)(=O)c1ccc([N+](=O)[O-])cc1` was 21.6% (inactive); that for `CCc1ccc(OCC(=O)OCC(=O)c2c(N)n(C)c(=O)n(C)c2=O)cc1` was -10% (inactive).
Turning to `CCCCC1=CC2=CC(=O)C(C)(OC(=O)CC)C(=O)C2=CN1CCCOC(C)C` (stereo unspecified), the inhibition is 19.4% (inactive).
In the case of `C=CCNc1nc(Nc2ccc(Cl)cc2)nc(OC)n1`, the inhibition was 13.7% (inactive).
Regarding `Cc1nc2ccccc2cc1OCc1ccc(F)cc1`, the inhibition is 90.3% (active).
On to `c1csc(-c2nc(-c3ccncc3)no2)c1`, for which the inhibition is 47.4% (active).
On to `Cc1c(C=O)c2ccccc2n1CC(=O)O`, for which the inhibition is -4.35% (inactive).
For the molecule `CC(=O)N1CCN(c2ccccc2NC(=S)NC(=O)c2cc3ccccc3o2)CC1`, the inhibition was 6.86% (inactive).
Under `COc1cc(N2CCCC2)c(OC)cc1/C=C(/C#N)c1cccc(Br)c1` stands 45.8% (active).
Take `COc1ccc(C(=O)NC(C)Cn2nc(C)cc2C)cc1OC1CCN(C(C)=O)CC1` (stereo unspecified): the inhibition was 8.35% (inactive).
As to `Cc1cccc(NC(=O)NC2(C)CCS(=O)(=O)C2)c1` (stereo unspecified), the inhibition was -6.44% (inactive).
For the molecule `CC(=O)Nc1cccc(OCC(=O)/C=C2\N(C)c3ccccc3C2(C)C)c1`, the inhibition was 45.5% (active).
As to `COCCn1cnc2c1c(=O)n(Cc1ccc(Br)cc1)c(=O)n2Cc1ccccc1`, the inhibition is 21.1% (inactive).
In the case of `O=S1(=O)CSCS(=O)(=O)C1`, the inhibition is 10.6% (inactive).
In the case of `Cc1c(NC(=S)Nc2ccccc2)c(=O)n(-c2ccccc2)n1C`, the inhibition was 13.7% (inactive).

These data come from PubChem BioAssay AID624304 (Sanford-Burnham Center for Chemical Genomics, 2012).
